Measured potencies and affinities stand elsewhere.

The experiment has as its system Staphylococcus aureus. The note with it: Concentration 20 uM; ASSAY_TEST Inhibition of Bacterial Growth; detection method Absorption (OD600); MEDIA CAMHB; plate type 384well; NBS; CORNING #3640; time 18 hr.
In the case of `CCCc1nc(C(C)(C)O)c(C(=O)OCc2oc(=O)oc2C)n1Cc1ccc(-c2ccccc2-c2nnn[nH]2)cc1` [OLMESARTAN MEDOXOMIL], the Inhibition is 10.76%.
The same measure for `COC(=O)CCc1ccc(OCC(O)CNC(C)C)cc1.Cl` (stereo not drawn) [ESMOLOL HYDROCHLORIDE]: 16.29%; for `CC(CCCCC(=O)Nc1ccc(C(F)(F)F)cc1)NCCc1c[nH]cn1.O=C(O)/C=C\C(=O)O.O=C(O)/C=C\C(=O)O` (stereo not drawn): 7.23%.
In the case of `CC1(C)C[C@@H]1C(=O)N/C(=C\CCCCSC[C@H](N)C(=O)O)C(=O)[O-].[Na+]` [CILASTATIN SODIUM], the Inhibition is -4.51%.
The figure for `CCN1CC(CCN2CCOCC2)C(c2ccccc2)(c2ccccc2)C1=O.Cl` (stereo not drawn) is -18.77%; for `C#C[C@]1(O)CC[C@H]2[C@@H]3CCC4=Cc5oncc5C[C@]4(C)[C@H]3CC[C@@]21C` [DANAZOL] it is 2.21%.
Consider `CN(C)CCCSc1ccccc1NC(=O)/C=C/c1ccccc1.Cl.O`, for which the Inhibition came to 14.82%.
The same measure for `Cc1sc(N)c(C(=O)c2cccc(C(F)(F)F)c2)c1C`: 5.2%.
Take `Cc1cc2c(s1)Nc1ccccc1N=C2N1CCN(C)CC1` [OLANZAPINE]: the Inhibition worked out at 9.67%.
Consider `COc1cc2nc(N3CCN(C(=O)C4COc5ccccc5O4)CC3)nc(N)c2cc1OC` (stereo not drawn) [DOXAZOSIN], for which the Inhibition was 8.23%.
The same measure for `CCN(CC)CCNC(=O)c1ccc(N)cc1.Cl` [PROCAINAMIDE HYDROCHLORIDE]: -10.39%.
In the case of `Nc1nc(O)c2ncn(CCC(CO)CO)c2n1` [PENCICLOVIR], the Inhibition is given as 6.12%.
The same measure for `COc1ccc(OC)c(C(O)CNC(=O)CN)c1.Cl` (stereo not drawn) [MIDODRINE HYDROCHLORIDE]: 15.42%; for `Cc1cccc(CN2CCN(C(c3ccccc3)c3ccc(Cl)cc3)CC2)c1.Cl.Cl` (stereo not drawn): 9.26%; for `C[C@H]1C[C@@H]2[C@H]([C@@H](O)C[C@@]3(C)[C@H]2CC[C@]3(O)C(=O)CO)[C@@]2(C)C=CC(=O)C=C12` [METHYLPREDNISOLONE]: 7.4%.
The figure for `CC(C)(C)C(O)/C=C/c1ccc2c(c1)OCO2` (stereo not drawn) [STIRIPENTOL] is 0.92%; for `CC(=O)C1(O)CCC2C3CC(C)C4=CC(=O)C=CC4(C)C3(F)C(O)CC21C` (stereo not drawn) it is 5.95%.
The figure for `COc1cc([C@@H]2c3cc4c(cc3[C@@H](O[C@@H]3O[C@@H]5CO[C@@H](C)O[C@H]5[C@H](O)[C@H]3O)[C@H]3COC(=O)[C@H]23)OCO4)cc(OC)c1O` [ETOPOSIDE] is 14.84%.
As to `CC(=O)OCC(=O)[C@@]1(O)CC[C@H]2[C@@H]3C[C@H](C)C4=CC(=O)C=C[C@]4(C)[C@H]3[C@@H](O)C[C@@]21C` [METHYLPREDNISOLONE ACETATE], the Inhibition is 6.17%.
Take `CCCSc1ccc2[nH]c(NC(=O)OC)nc2c1` [ALBENDAZOLE]: the Inhibition stood at 3.05%.
`CN1C(=O)CC[C@H]1c1cccnc1` [COTININE]: the Inhibition is recorded as -20.45%.
The figure for `CC(C)(C)NC(=O)[C@H]1CC[C@H]2[C@@H]3CC[C@H]4NC(=O)C=C[C@]4(C)[C@H]3CC[C@]12C` [FINASTERIDE] is -0.3%.
The same measure for `CCCNC(=O)NS(=O)(=O)c1ccc(Cl)cc1` [CHLORPROPAMIDE]: 17.96%; for `Nc1nc(Cl)nc2c1ncn2[C@@H]1O[C@H](CO)[C@@H](O)[C@H]1O`: -10.52%; for `CC(=O)SCC(Cc1ccccc1)C(=O)NCC(=O)OCc1ccccc1` (stereo not drawn) [RACECADOTRIL]: 11.13%.
For `COc1cc(OC)c(C(=O)CCCN2CCCC2)c(OC)c1.Cl`, the Inhibition is listed as 14.97%.
The same measure for `CC(C)(C(=O)c1cccnc1)c1cccnc1` [METYRAPONE]: 4.18%; for `C[C@H]1O[C@@H](O[C@H]2[C@@H](O)C[C@H](O[C@H]3[C@@H](O)C[C@H](O[C@H]4CC[C@@]5(C)[C@H](CC[C@@H]6[C@@H]5C[C@@H](O)[C@]5(C)C(C7=CC(=O)OC7)CC[C@]65O)C4)O[C@@H]3C)O[C@@H]2C)C[C@H](O)[C@@H]1O` (stereo partly drawn): 15.53%.
The same measure for `CN(C)CCC(c1ccc(Cl)cc1)c1ccccn1.O=C(O)/C=C\C(=O)O` (stereo not drawn) [CHLORPHENIRAMINE MALEATE]: -22.38%; for `CC1(C)O[C@@H]2C[C@H]3[C@@H]4C[C@H](F)C5=CC(=O)C=C[C@]5(C)[C@H]4[C@@H](O)C[C@]3(C)[C@]2(C(=O)CO)O1` [FLUNISOLIDE]: 6.94%.
The figure for `N[C@@H](Cc1cc(I)c(Oc2cc(I)c(O)c(I)c2)c(I)c1)C(=O)O` [LEVOTHYROXINE] is -5.39%.
As to `O=C1C(CC[S+]([O-])c2ccccc2)C(=O)N(c2ccccc2)N1c1ccccc1` (stereo not drawn) [SULFINPYRAZONE], the Inhibition worked out at 18.52%.
The figure for `CCCCC(=O)N(Cc1ccc(-c2ccccc2-c2nnn[nH]2)cc1)[C@H](C(=O)O)C(C)C` is 14.82%.
The figure for `CN(CCOc1ccc(NS(C)(=O)=O)cc1)CCc1ccc(NS(C)(=O)=O)cc1` [DOFETILIDE] is 11.97%; for `Cc1nc2ccccn2c(=O)c1CCN1CCC(C(=O)c2ccc(F)cc2)CC1` [PIRENPERONE] it is 1.36%; for `Nc1nc2c(ncn2COC(CO)CO)c(=O)[nH]1` [GANCICLOVIR] it is 7.88%.
As for `Cl.O[C@@H](c1cc(C(F)(F)F)nc2c(C(F)(F)F)cccc12)[C@H]1CCCCN1`, the Inhibition came out at 36.85%.
On to `CCOC(=O)[C@H](CCc1ccccc1)N[C@H]1CCc2ccccc2N(CC(=O)O)C1=O.Cl` [BENAZEPRIL HYDROCHLORIDE], for which the Inhibition is listed as 9.63%.

Values taken from ChEMBL document CHEMBL4513141, “CO-ADD screening of NIH (USA) - Clinical Collection” (2021).
